Laboratory results: PubChem BioAssay AID1159580 (chemical genetic matrix, 2015)
Several values for one entry are separate records, joined by “and”; a condition that tells them apart may be missing. Equal values may be shown once. In all, about 5,500 compounds went through this assay and about 2,000 (36%) were called active. Not shown: some 18% with an inconclusive outcome. Cut-off read from the data, not from the text of the source: active = normalized growth mostly below about 0.91 (no sharp cut-off); inconclusive = no clear call, values can overlap the other calls; inactive = mostly above about 0.92. This is one part of the list.

Test: chemical genetic growth profiling, strain panel (AID 1159580);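 note: tested at 20 µM; growth read once vehicle control cultures reached saturation at 30 °C; 1 = growth at the plate median or of vehicle wells; lower values mean less growth of the strain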
Conditions: growth OD

Measured: normalized growth

CN1CCN2c3ccccc3Cc3ccccc3C2C1 (stereo unspecified)
inactive: S. cerevisiae deletion strains, locus YJR075W, strain HOC1, hits give low values 1 and 0.97 | S. cerevisiae deletion strains, locus YKL009W, strain mrt4, hits give low values 0.999 | S. cerevisiae deletion strains, locus YKL068W, hits give low values 0.991 | S. cerevisiae deletion strains, locus YKL085W, strain MDH1 (second series), hits give low values 0.987 | S. cerevisiae deletion strains, locus YKL085W, strain MDH1, hits give low values 0.987 | S. cerevisiae deletion strains, locus YKL160W, strain elf1, hits give low values 0.989 | S. cerevisiae deletion strains, locus YKL190W, strain CNB1, hits give low values 1.02 | S. cerevisiae deletion strains, locus YKR001C, strain vps1, hits give low values 0.976 | S. cerevisiae deletion strains, locus YKR026C, strain gcn3, hits give low values 1 | S. cerevisiae deletion strains, locus YKR091W, strain srl3, hits give low values 1.01 | S. cerevisiae deletion strains, locus YLL001W, strain dnm1, hits give low values 0.982 | S. cerevisiae deletion strains, locus YLL026W, hits give low values 0.997 | S. cerevisiae deletion strains, locus YLL041C, strain sdh2, hits give low values 1 | S. cerevisiae deletion strains, locus YLR027C, strain aat2, hits give low values 1 | S. cerevisiae deletion strains, locus YLR039C, strain RIC1, hits give low values 1.03 | S. cerevisiae deletion strains, locus YLR058C, strain SHM2, hits give low values 1.01 | S. cerevisiae deletion strains, locus YLR102C, strain apc9, hits give low values 0.994 | S. cerevisiae deletion strains, locus YLR113W, strain HOG1, hits give low values 0.996 | S. cerevisiae deletion strains, locus YLR221C, strain rsa3, hits give low values 0.993 | S. cerevisiae deletion strains, locus YLR258W, strain gsy2, hits give low values 0.987 | S. cerevisiae deletion strains, locus YLR262C, strain YPT6 (second series), hits give low values 0.991 | S. cerevisiae deletion strains, locus YLR262C, strain YPT6, hits give low values 1.05 | S. cerevisiae deletion strains, locus YLR268W, strain sec22, hits give low values 0.974 | S. cerevisiae deletion strains, locus YLR320W, strain mms22, hits give low values 0.985 | S. cerevisiae deletion strains, locus YLR330W, strain CHS5, hits give low values 1.01 | S. cerevisiae deletion strains, locus YLR342W, strain FKS1 (second series), hits give low values 0.985 | S. cerevisiae deletion strains, locus YLR342W, strain FKS1, hits give low values 0.999 | S. cerevisiae deletion strains, locus YLR357W, strain rsc2, hits give low values 1.01 | S. cerevisiae deletion strains, locus YLR370C, strain arc18, hits give low values 1 | S. cerevisiae deletion strains, locus YLR371W, strain rom2, hits give low values 1 | S. cerevisiae deletion strains, locus YLR384C, strain iki3, hits give low values 1 | S. cerevisiae deletion strains, locus YLR418C, strain cdc73, hits give low values 0.989 | S. cerevisiae deletion strains, locus YML016C, strain PPZ1, hits give low values 1.01 | S. cerevisiae deletion strains, locus YML032C, strain rad52, hits give low values 1 | S. cerevisiae deletion strains, locus YML120C, strain ndi1, hits give low values 1 | S. cerevisiae deletion strains, locus YML124C, strain tub3, hits give low values 0.994 | S. cerevisiae deletion strains, locus YMR058W, strain fet3, hits give low values 1.01 | S. cerevisiae deletion strains, locus YMR078C, strain ctf18, hits give low values 0.987 | S. cerevisiae deletion strains, locus YMR125W, strain sto1, hits give low values 1 | S. cerevisiae deletion strains, locus YMR129W, hits give low values 0.981 | S. cerevisiae deletion strains, locus YMR205C, strain PFK2, hits give low values 0.982 | S. cerevisiae deletion strains, locus YMR223W, strain ubp8, hits give low values 0.986 | S. cerevisiae deletion strains, locus YMR231W, strain pep5, hits give low values 1 | S. cerevisiae deletion strains, locus YMR263W, strain SAP30, hits give low values 1.01 and 0.995 | S. cerevisiae deletion strains, locus YMR307W, strain GAS1, hits give low values 1.04 | S. cerevisiae deletion strains, locus YNL067W, strain RPL9B, hits give low values 1.02 | S. cerevisiae deletion strains, locus YNL071W, strain lat1, hits give low values 0.998 | S. cerevisiae deletion strains, locus YNL128W, strain TEP1, hits give low values 1.02 | S. cerevisiae deletion strains, locus YNL153C, strain GIM3, hits give low values 1.02 and 0.974 | S. cerevisiae deletion strains, locus YNL175C, strain NOP13, hits give low values 1.02 | S. cerevisiae deletion strains, locus YNL183C, strain NPR1, hits give low values 0.919 | S. cerevisiae deletion strains, locus YNL197C, strain WHI3, hits give low values 1.02 | S. cerevisiae deletion strains, locus YNL209W, strain ssb2, hits give low values 0.997 | S. cerevisiae deletion strains, locus YNL224C, strain SQS1, hits give low values 1.02 | S. cerevisiae deletion strains, locus YNL233W, strain BNI4, hits give low values 1.02 | S. cerevisiae deletion strains, locus YNL248C, strain rpa49, hits give low values 0.994 | S. cerevisiae deletion strains, locus YNL250W, strain rad50, hits give low values 0.985 | S. cerevisiae deletion strains, locus YNL271C, strain bni1, hits give low values 0.981 | S. cerevisiae deletion strains, locus YNL298W, strain CLA4, hits give low values 0.99 | S. cerevisiae deletion strains, locus YNL307C, strain MCK1, hits give low values 0.993 | S. cerevisiae deletion strains, locus YNL322C, strain KRE1 (second series), hits give low values 0.996 | S. cerevisiae deletion strains, locus YNL322C, strain KRE1, hits give low values 1.02 | S. cerevisiae deletion strains, locus YNR049C, strain mso1, hits give low values 1 | S. cerevisiae deletion strains, locus YNR052C, strain pop2, hits give low values 0.989 | S. cerevisiae deletion strains, locus YOL006C, strain TOP1, hits give low values 1.02 | S. cerevisiae deletion strains, locus YOL012C, strain htz1 0.782 | S. cerevisiae deletion strains, locus YOL147C, strain pex11, hits give low values 0.991 | S. cerevisiae deletion strains, locus YOR001W, strain rrp6, hits give low values 0.99 | S. cerevisiae deletion strains, locus YOR061W, strain CKA2, hits give low values 1.02 | S. cerevisiae deletion strains, locus YOR069W, strain VPS5, hits give low values 1.01 | S. cerevisiae deletion strains, locus YOR070C, strain gyp1, hits give low values 0.999 | S. cerevisiae deletion strains, locus YOR080W, strain dia2, hits give low values 1.01 | S. cerevisiae deletion strains, locus YOR083W, strain WHI5 (second series), hits give low values 0.985 | S. cerevisiae deletion strains, locus YOR083W, strain WHI5, hits give low values 0.983 | S. cerevisiae deletion strains, locus YOR106W, strain vam3, hits give low values 0.986 | S. cerevisiae deletion strains, locus YOR136W, strain idh2, hits give low values 0.992 | S. cerevisiae deletion strains, locus YOR144C, strain elg1, hits give low values 0.99 | S. cerevisiae deletion strains, locus YOR184W, strain ser1, hits give low values 0.98 | S. cerevisiae deletion strains, locus YOR231W, strain MKK1, hits give low values 0.973 | S. cerevisiae deletion strains, locus YOR265W, strain rbl2, hits give low values 1 | S. cerevisiae deletion strains, locus YOR270C, strain vph1, hits give low values 0.993 | S. cerevisiae deletion strains, locus YOR290C, strain snf2, hits give low values 0.928 | S. cerevisiae deletion strains, locus YOR316C, strain cot1, hits give low values 0.989 | S. cerevisiae deletion strains, locus YPL051W, strain arl3, hits give low values 0.988 | S. cerevisiae deletion strains, locus YPL055C, strain LGE1, hits give low values 1.04 | S. cerevisiae deletion strains, locus YPL078C, strain atp4, hits give low values 0.983 | S. cerevisiae deletion strains, locus YPL106C, strain sse1, hits give low values 0.989 | S. cerevisiae deletion strains, locus YPL240C, strain hsp82, hits give low values 1.01 | S. cerevisiae deletion strains, locus YPL241C, strain CIN2, hits give low values 1.01 | S. cerevisiae deletion strains, locus YPL256C, strain CLN2, hits give low values 0.99 | S. cerevisiae deletion strains, locus YPR119W, strain clb2, hits give low values 0.988 | S. cerevisiae deletion strains, locus YPR141C, strain kar3, hits give low values 0.975 | S. cerevisiae deletion strains, locus YPR163C, strain tif3, hits give low values 0.984 | S. cerevisiae deletion strains, locus YPR167C, strain met16, hits give low values 0.987 | S. cerevisiae deletion strains, strain wtn01, hits give low values 0.97 | S. cerevisiae strains, strain wild type, hits give low values 1.01
